Drawing on PubChem BioAssay AID1053124 (Broad Institute, 2014), this text covers outcome for 39 compounds.

Results with a measured potency or affinity are listed apart. Active and inactive are the calls of the source.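 How the source made its calls: active means cell killing whose fitted half-effect concentration is at most twice the top valid dose tested; inconclusive means flat curve with 30 to 70% killing, or a poor fit; inactive means effect in the rising direction, plus the rest.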

The nature of this assay: viability loss in A549 lung cells – cell-based, ATP luminescence, cherry-pick, set 2, cytotoxicity control, dose response (AID 1053124).

Take `CCN1C=C(C(=O)OC)C(c2cccc(OC)c2OC)C(C(=O)OC)=C1`: the result was inactive.
As to `Cc1cc(CNC(=O)c2ccc3c(c2)OCO3)c2ccccc2n1`, the call was inactive.
Turning to `CC(=O)c1sc(N/N=C\c2ccc(N(C)C)cc2)nc1C`, the compound was classed as inactive.
For `COc1ccc(S(=O)(=O)Cc2ccc(C(=O)N3CCN(Cc4ccccc4)CC3)o2)cc1`, the compound was classed as inactive.
With `NC(=O)c1c(NC(=O)Cc2ccccc2)sc2c1CCN(Cc1ccccc1)C2` the entry was “inactive”; with `CCOC(=O)c1cc(-c2ccccc2)sc1NC(=O)CSc1nnc(N)s1`, “inactive”; with `O=C(Nc1ccc(-c2ccco2)cc1)C1CCCN(Cc2ccco2)C1` (centres undefined), “inactive”.
The result for `Cc1cccn2c(=O)c(/C=C(\C#N)C(N)=O)c(Oc3ccccc3)nc12` reads “inactive”.
With `CCN(CC)Cc1c(O)c(Cl)cc2c(C)cc(=O)oc12`, the call was inactive.
On to `CCN1C(=O)c2cccc3c(S(=O)(=O)N(C)C)ccc1c23`, for which the call was inactive.
For the compound `CCN(c1ccccc1)S(=O)(=O)c1ccc(OC)c(NC(=O)CN(C)C)c1`, the call was inactive.
Take `CC(C)C(=O)Nc1sc2c(c1C(N)=O)CCN(Cc1ccccc1)C2`: the compound was called inactive.
`O=C(c1cccc(Cl)c1)N1CCC(=O)N(C(COCc2ccccc2)Cc2ccccc2)CC1` (centres undefined): the result was inactive.
Take `NC(=O)c1cc([N+](=O)[O-])ccc1NCc1cccnc1`: the compound was classed as inactive.
With `CNC(=O)c1ccc(NC(=O)c2cccc(C(F)(F)F)c2)cc1` the entry was “inactive”.
Take `Cc1c(C=O)c2ccccn2c1C(=O)c1cccs1`: the outcome was inactive.
With `CC(C)CCN(CCC(C)C)CC(O)Cn1c2ccccc2c(=O)c2ccccc21` (centres undefined) the entry was “inactive”; with `COc1ccc(CNC(=O)c2sc(=O)n(Cc3ccc(C)cc3)c2C)cc1OC`, “inactive”; with `[O-]/[N+](=C/c1ccccc1)c1ccccc1`, “inactive”.
Turning to `CCOCCCNc1c(CC)c(C)c(C#N)c2nc3ccccc3n12`, the compound was called inactive.
In the case of `O=C(O)c1cccc(Nc2nc(-c3cc4ccccc4oc3=O)cs2)c1`, the compound was called inactive.
The result for `COc1ccc(Cn2nnnc2C(CC(C)C)N2CCC(C(N)=O)CC2)cc1` (centres undefined) reads “inactive”; that for `N#Cc1c2ccc(OCC(N)=O)cc2n2ccccc12`, “inactive”.
Consider `O=C(O)c1cccc(NC(=O)c2cn(-c3ccccc3)nc2-c2cccc(Br)c2)c1`, for which the compound was classed as inactive.
On to `Cc1cccn2c(=O)c3cc(C(=O)NC(C)c4ccccc4)c(=N)n(CCCn4ccnc4)c3nc12` (centres undefined), for which the outcome was inactive.
Regarding `C#CCOc1ccc(C2C(C#N)=C(N)Oc3cc(O)ccc32)cc1` (centres undefined), the compound was called inactive.
In the case of `O=C(O)c1ccc(-c2ccc(/C=C3\NC(=O)N(Cc4ccc(Cl)cc4)C3=O)o2)cc1`, the call was inactive.
As to `Cc1oc(/N=C/c2ccc(O)cc2O)c(C#N)c1C`, the outcome was inactive.
As for `COc1ccc(C2C3=C(CC(C)(C)CC3=O)N(C)C3=C2C(=O)CC(C)(C)C3)cc1`, the outcome was inactive.
As to `O=C(NCc1ccc(F)cc1)C1CCCN1C(=O)Nc1cccc(F)c1` (centres undefined), the compound was called inactive.
As to `CCN(CC)c1ccc2cc(C#N)c(=O)oc2c1`, the compound was classed as inactive.
On to `CCN(CC)c1ccc2cc(S(=O)(=O)c3ccc(Cl)cc3)c(=O)oc2c1`, for which the outcome was inactive.
For `Cc1cc(-c2nc3cccnc3s2)ccc1NS(=O)(=O)c1cccs1`, the compound was classed as inactive.
As for `COc1cccc(N2CCN(C(=O)C3CCCN(S(=O)(=O)c4cnc[nH]4)C3)CC2)c1` (centres undefined), the compound was classed as inactive.
For the compound `Cc1c2c(n3c(nc4ccccc43)c1C#N)N(CCN1CCOCC1)CC2`, the compound was called inactive.
As to `Cc1ccc(OCC(=O)NNc2c3ccccc3nc3ccccc23)cc1`, the compound was classed as inactive.
Consider `CCc1nnc(NC(=O)c2ccc(-c3ccccc3F)o2)s1`, for which the outcome was inactive.
With `CC(=O)N=c1c(C#N)cc2c(=O)n3ccccc3nc2n1CCCOC(C)C` the entry was “inactive”.
With `CC(=O)c1cc2c(ccc3ccccc32)oc1=O` the entry was “inactive”.
